Growth inhibition data for 20 molecules are collected here from PubChem BioAssay (NCI).

The nature of assay [1]: NCI Yeast Anticancer Drug Screen. Data for the rad50 strain (AID 155).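 Note: 0% = growth of vehicle-only cultures of the same strain.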 Conditions: S. cerevisiae rad50 strain growth inhibition; at 50.0 µM; stronger effect = higher value. The method, boiled down:
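Compounds were tested on a yeast strain with an engineered DNA damage repair alteration; the reported value is growth inhibition normalised to vehicle treatment.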

Assay [2] is described as follows: NCI Yeast Anticancer Drug Screen. Data for the mec2-1 strain (AID 157). Conditions: S. cerevisiae mec2-1 strain, at 50.0 µM, stronger effect = higher value. The method, boiled down: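 Each compound was tested on mec2-1 yeast, a strain altered in DNA damage repair or cell cycle control. Growth inhibition is reported relative to vehicle.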
Assay [3] in a line: NCI Yeast Anticancer Drug Screen. Data for the sgs1 mgt1 strain (AID 161).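 Note: 0% = growth of cultures given vehicle only.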 Conditions: S. cerevisiae sgs1 mgt1 strain, at 50.0 µM, stronger effect = higher value. The method, boiled down:
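Genetically altered yeast, compound exposure, growth inhibition relative to vehicle.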

Assay [4] in a line: NCI Yeast Anticancer Drug Screen. Data for the cln2 rad14 strain (AID 165).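 Note: 0% = growth equal to vehicle treated cultures.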 Particulars: S. cerevisiae cln2 rad14 strain, at 50.0 µM, stronger effect = higher value. The method, boiled down:
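Test compounds were added to cln2 rad14 yeast cultures; inhibition of growth was then determined by comparison with vehicle treatment.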

Assay [5] in a line: NCI Yeast Anticancer Drug Screen. Data for the bub3 strain (AID 167). Conditions: S. cerevisiae bub3 mutant strain, at 50.0 µM, stronger effect = higher value. In outline:
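Growth of a checkpoint-deficient yeast mutant is measured after compound exposure. Values represent inhibition relative to vehicle.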

Assay [6] in a line: NCI Yeast Anticancer Drug Screen. Data for the mlh1 rad18 strain (AID 175). Conditions: S. cerevisiae mlh1 rad18 strain growth inhibition; at 50.0 µM; stronger effect = higher value. In outline:
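Inhibition values reflect reduced growth of mutant yeast versus vehicle-treated controls following compound exposure; the mutations affect DNA damage repair.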

Structures are written as SMILES. About 79,000 compounds went through this panel and 15% of them were active in at least one assay; those are over-represented in the sample as a whole. Values without a mark were called inactive. Calls of active or inactive are those of the source. Cut-off read from the data, not from the text of the source: active = growth inhibition above about 70%; inactive = the rest. *1 amine or outer side, *2 acyl side, *3 side chain or, on linkers, in order; H or OH if unused. Where a SMILES comes first, the peptide text is derived from it. Bridges are numbered along the chain shown (N, C = ends). Roman numbers before positions name the chains, in order. [ ]: non-standard residue; d: D form. Actinocin(1to9) = Cc1c2oc3c(C)ccc(C(=O)[*:2])c3nc-2c(C(=O)[*:1])c(N)c1=O; NMeV = CN[CH](C(=O)O)C(C)C; Sar = CNCC(=O)O

Consider `COC(=O)[C@H]1[C@H]2CCOC1(c1cc(OC)c(OC)c(OC)c1)c1cc3c(cc1[C@H]2O)OCO3`, for which the growth inhibition in assay [1] is -5.55%; in assay [2], -63%; in assay [3] it was -21.6%; in assay [4], -14.3%; in assay [5], -38%; in assay [6], -0.6%.

As to `CC1(C)N=C(N)N=C(N)N1c1ccc(CCCCc2cc(Cl)ccc2S(=O)(=O)F)c(Cl)c1`, the growth inhibition in assay [1] is 99.3% (active); in assay [2] it was 99.7% (active); in assay [3], 99.5% (active); in assay [4], 98.4% (active); in assay [5], 98.5% (active); in assay [6] it was 99.6% (active).

As for `COc1ccc2c(c1OC)C13CCN(C)C(C2)C12C=CC(=O)C3c1c(OC)ccc(OC)c12` (stereo not given), the growth inhibition is 37.4% in assay [1]; 6.95% in assay [2]; 24.2% in assay [3]; 18.8% in assay [4]; 4.2% in assay [5]; 27.2% in assay [6].

Regarding `CCOP(=O)(O)SP(=O)(O)OCC.[Zn+2]`, the growth inhibition was -13.9% in assay [1]; -11.8% in assay [2]; -7% in assay [3]; 2.9% in assay [4]; -5.45% in assay [5]; -0.35% in assay [6].

For the molecule `CCCC(=O)[O-].N.N.N.N.N.[Co+3].[O-][Cl+3]([O-])([O-])[O-]`, the growth inhibition is -23.8% in assay [1]; -2.3% in assay [2]; -41% in assay [3]; 8% in assay [4]; 1.7% in assay [5]; -21.9% in assay [6].

`O=C1/C(=C\c2ccccc2)C2OCC=C3CN4CCC56c7ccccc7N1C5C2C3CC46` (stereo not given): the growth inhibition was -18.6% in assay [1]; -33.1% in assay [2]; -3.9% in assay [3]; -3.25% in assay [4]; -19.9% in assay [5]; -9.05% in assay [6].

Take `COC(=O)c1cncn1C(C)c1cccc2ccccc12` (stereo not given): the growth inhibition was 90.7% (active) in assay [1]; 91% (active) in assay [2]; 79.2% (active) in assay [3]; 59% in assay [4]; 88.2% (active) in assay [5]; 89.3% (active) in assay [6].

As to `CC1(C)C(=O)/C(=N\O)C[C@@]2(C)C1=CC[C@@H]1[C@@H]2CC[C@]2(C)C(=O)/C(=N/O)C[C@@H]12`, the growth inhibition in assay [1] was 1.55%; in assay [2], -5.25%; in assay [3], -0.05%; in assay [4] it was -45.1%; in assay [5], -1%; in assay [6] it was -12.1%.

Take `COc1ccc([As]=O)cc1N` (stereo not given): the growth inhibition was 4.8% in assay [1]; 18.1% in assay [2]; 8.75% in assay [3]; 7.25% in assay [4]; -7.45% in assay [5]; -10.5% in assay [6].

Regarding `O=[N+]([O-])c1cccc(C(Cl)Cl)c1`, the growth inhibition was 30.5% in assay [1]; -4.7% in assay [2]; 22.4% in assay [3]; 22.1% in assay [4]; 12.1% in assay [5]; -2.25% in assay [6].

Regarding `CC/C=C/C1(C(C)C)C(=O)NC(=O)NC1=O` (tested in a mixture with another compound), the growth inhibition in assay [1] is 14.9%; in assay [2], 0.35%; in assay [3], 5.15%; in assay [4] it was -27.4%; in assay [5], 0.3%; in assay [6] it was 13.7%.

On to `OCC1CCCN2CCCCC12` (stereo not given), for which the growth inhibition was 1.2% in assay [1]; 0.35% in assay [2]; -4.2% in assay [3]; -39.1% in assay [4]; -20.4% in assay [5]; 7.35% in assay [6].

On to `O=N[O-].O=N[O-].[Co].[NH-]CC[N-]CCO.[NH-]CC[N-]CCO`, for which the growth inhibition in assay [1] was 37.6%; in assay [2], -0.7%; in assay [3], 17.1%; in assay [4], 14.9%; in assay [5], 5.7%; in assay [6], 7.55%.

With `C[C@@H]1C[C@@H](O)[C@]2(O)O[C@@H]3C[C@@]4(C=O)[C@@H](CC[C@@H]5[C@@H]4CC[C@]4(C)[C@@H](C6=CC(=O)OC6)CC[C@]54O)C[C@H]3O[C@@H]2O1`, the growth inhibition in assay [1] is -7.25%; in assay [2], -16.6%; in assay [3], 27.4%; in assay [4], -4.55%; in assay [5], -15.2%; in assay [6] it was -96.5%.

Regarding `CC([NH-])C(=O)O.[Cl][Pt][Cl]` (stereo not given), the growth inhibition in assay [1] is -25.6%; in assay [2], -9.6%; in assay [3], -24.9%; in assay [4], 7.55%; in assay [5] it was -10.6%; in assay [6] it was -9.55%.

`CCC(C)C1NC(=O)C(NC(=O)c2c3nc4c(C(=O)NC5C(=O)NC(C(C)C)C(=O)N6CCCC6C(=O)N(C)CC(=O)N(C)C(C(C)C)C(=O)OC5C)ccc(C)c4oc-3c(C)c(=O)c2N)C(C)OC(=O)C(C(C)C)N(C)C(=O)CN(C)C(=O)C2CCCN2C1=O` (stereo not given) (I: TIP[Sar][NMeV] / II: TVP[Sar][NMeV]; ester I:1-I:C, II:1-II:C; linker I:N-II:N via Actinocin(1to9); configuration not given here): the growth inhibition in assay [1] is 88% (active); in assay [2] it was 92.2% (active); in assay [3], 91.2% (active); in assay [4], 88.3% (active); in assay [5], 89.8% (active); in assay [6], 85.7% (active).

On to `CCOP(=S)(NCCCOC)OCC`, for which the growth inhibition was 0.25% in assay [1]; 5.8% in assay [2]; 12.3% in assay [3]; -32.4% in assay [4]; 22.6% in assay [5]; 2.4% in assay [6].

Consider `CCCC(NC(=O)CCl)C(=O)O` (stereo not given), for which the growth inhibition was -13.1% in assay [1]; -18.1% in assay [2]; -11.4% in assay [3]; -73.8% in assay [4]; 0.65% in assay [5]; -8.25% in assay [6].

Consider `C[As+](c1ccccc1)(c1ccccc1)c1cccc2ccccc12`, for which the growth inhibition in assay [1] is 10.2%; in assay [2] it was 38.9%; in assay [3], 21.2%; in assay [4], -10.1%; in assay [5] it was 26.1%; in assay [6] it was 34.3%.

For `NC(=O)c1cc([N+](=O)[O-])cc([N+](=O)[O-])c1N(CCCl)CCCl`, the growth inhibition in assay [1] was -3%; in assay [2] it was -10.9%; in assay [3] it was -15.4%; in assay [4], -3.8%; in assay [5], -8.95%; in assay [6], -14.6%.
